GPR151 activ – activates the human receptor GPR151. PathHunter beta-arrestin GPR151 cells, luminescence. activation, % at 11.2 µM. 1% of 650,000 active. AID 1508602; in the data active = activation above about 4.9%
Target sequence (Q8TDV0 whole entry, looked up): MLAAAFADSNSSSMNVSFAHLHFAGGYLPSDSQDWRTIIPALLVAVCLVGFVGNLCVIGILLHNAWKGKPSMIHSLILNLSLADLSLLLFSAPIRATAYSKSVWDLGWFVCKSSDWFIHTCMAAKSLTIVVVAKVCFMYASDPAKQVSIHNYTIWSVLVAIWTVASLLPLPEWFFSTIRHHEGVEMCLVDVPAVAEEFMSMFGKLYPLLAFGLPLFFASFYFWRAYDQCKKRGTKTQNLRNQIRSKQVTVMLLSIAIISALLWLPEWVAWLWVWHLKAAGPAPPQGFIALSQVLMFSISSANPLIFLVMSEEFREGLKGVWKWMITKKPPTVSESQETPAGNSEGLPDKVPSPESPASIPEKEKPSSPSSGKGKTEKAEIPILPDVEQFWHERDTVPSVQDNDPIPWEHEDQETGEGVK
FBW7 act – activators of human E3 ligase FBW7; AID 1259310; 0.13% of 650,000 active; normalized activity (activation), % at 26.1 µM; AlphaScreen FBW7–phospho-cyclin E peptide binding, activator screen; Q969H0; in the data active = normalized activity above about 1.9%;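 note: purified mutant Fbw7 with reduced substrate affinity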
MITF inh – human MITF inhibition, primary screen | O75030 | AlphaScreen MITF homodimerization, bead proximity signal | inhibition, % at 2.6 µM | 0.91% of 650,000 active; in the data active = inhibition above about 50%
TEAD-YAP inh – TEAD-YAP interaction inhibition; HEK-TIYL cells, TEAD-Gal4/YAP UAS-luciferase luminescence; inhibition, % at 9.12 µM; 1.4% of 640,000 active; in the data active = inhibition above about 32%
MITF inh conf – human MITF inhibition, confirmation; AlphaScreen MITF homodimerization, biotin/His-MITF beads; 16% of 4,700 active; shares compounds with MITF inh; inhibition, % at 2.6 µM;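 active = inhibition above a cutoff derived from the DMSO control wells, cut at about 28% in these data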;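 note: inhibitors lower the bead chemiluminescence by keeping MITF from dimerizing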
AlphaScreen DR – AlphaScreen optical interference, dose response counter-screen; shares compounds with MITF inh; AlphaScreen optical interference counterscreen, cell-free; IC50, µM; 6% of 480 active; AID 1259373; call rule not given here
AS interf ctr – optically interferes with AlphaScreen signal. shares compounds with MITF inh. LysRS AlphaScreen counterscreen, signal interference, triplicate. inhibition, % at 2.6 µM. 7.6% of 4,700 active. AID 1259376;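 active = inhibition above a cutoff derived from the DMSO control wells, cut at about 30% in these data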
A number is an active result; i = inactive; nt = no result given. This is a sample that favours compounds with a hit; in the whole collection about 3.5% have one here.

SMILES | GPR151 activ | FBW7 act | MITF inh | TEAD-YAP inh | MITF inh conf | AS interf ctr | others
COc1ccc(CN2CCCC(O)C2)cc1OC (stereo not drawn) | i | i | i | i | nt | nt
CCN1CCN(CCOc2ccc(C)cc2Br)CC1 | i | i | i | i | nt | nt
Cc1cccc(CN2CCN(Cc3ccccn3)CC2)c1 | i | i | 72 | i | i | i
O=C(c1ccncc1)N1CCN(Cc2ccccc2Br)CC1 | i | i | 62 | i | i | i
CCN(CC)CCCOc1ccc2ccccc2c1 | i | i | 66.3 | i | i | i
Cc1ccc(S(=O)(=O)C(CNS(=O)(=O)c2ccccc2)c2cccs2)cc1 (stereo not drawn) | i | i | i | i | nt | nt
COc1ccc(CCNC(=O)C2CCN(Cc3nc4ccccc4[nH]3)CC2)cc1 | i | i | 80 | i | i | i
Cc1ccc(N=c2c([N+](=O)[O-])nn(-c3cccc(C)c3)n2O)cc1 | i | i | i | i | nt | nt
O=C(CNCc1cccs1)Nc1ccccc1 | i | i | i | i | nt | nt
O=C(c1ccsc1)N1CCOc2ccc(C(O)c3ccncc3)cc2C1 (stereo not drawn) | i | i | i | i | nt | nt
CCN1CCN(S(=O)(=O)c2ccc(C)c(C(N)=O)c2)CC1 | i | i | i | i | nt | nt
Cc1ccc2nc(/N=C/c3cc([N+](=O)[O-])cc([N+](=O)[O-])c3O)sc2c1 | i | i | 51 | i | i | i
CCOc1ccc(OCC)c(S(=O)(=O)NCc2cccnc2)c1 | i | i | 56.5 | i | i | i
CCCOCc1ccc(O)c2ncccc12 | i | i | 81 | i | 80 | 100
Clc1cc(Br)ccc1OCCn1ccnc1 | i | i | 53.8 | i | i | i
O=S(=O)(c1ccc(F)cc1)N1CCN(Cc2c(F)cccc2F)CC1 | i | i | 77.3 | i | i | i
CCOC(=O)C1CCCCN1C(=O)CCc1nnc(Cc2c[nH]c3ccccc23)o1 (stereo not drawn) | i | i | i | i | nt | nt
CCN(CC)CCN(C)Cc1cccc2ccccc12 | i | i | 66 | i | i | i
CCc1ccc(N2C(=O)C(Cl)=C(NC3CCCCC3)C2=O)cc1 | i | i | 64.3 | i | i | i
COc1ccccc1CNC(=O)c1ccc2c(c1)NC(=O)C(CSCc1ccccc1F)N2 (stereo not drawn) | i | i | i | i | nt | nt
CCOc1ccccc1NS(=O)(=O)c1ccc2c(c1)OCCCO2 | i | i | 57 | i | i | i
COc1ccc(CCNC(=O)CN2CCC(c3nnc(C(C)C)o3)CC2)cc1OC | i | i | i | i | nt | nt
COc1cc(CN2CCN(Cc3ccccc3[N+](=O)[O-])CC2)cc(OC)c1OC | i | i | 62 | i | i | i
O=C(CCCNC(=O)OCc1ccccc1)OCN1C(=O)c2ccccc2C1=O | i | i | i | i | nt | nt
COc1cccc(COC(=O)Nc2cc(F)c(-c3cn[nH]c3)cc2OCCN(C)C)c1 | i | i | 80 | i | 47 | i
SMILES | GPR151 activ | FBW7 act | MITF inh | TEAD-YAP inh | MITF inh conf | AS interf ctr | others
Clc1ccccc1CN1CCN(Cc2ccccn2)CC1 | i | i | 74 | i | i | i
CCOC(=O)C(=O)C(C#N)c1ccccc1 (stereo not drawn) | i | i | 83 | i | i | i
COc1cc2c(cc1OC)CN(Cc1nc(N)nc(Nc3ccccc3C)n1)CC2 | i | i | i | i | nt | nt
CCC1=NN2C(=N)/C(=C/c3cc(Br)c(OCCOc4ccc(Br)cc4)c(OC)c3)C(=O)N=C2S1 | i | i | i | i | nt | nt
CC(=O)c1ccccc1OCCCCN1CCN(C)CC1 | i | i | 82 | i | i | i
COc1ccc(NS(=O)(=O)c2ccc3c(c2)OCCO3)c(OC)c1 | i | i | 85 | i | i | i
c1ccc2cc(CN3CCSCC3)ccc2c1 | i | i | 57 | i | i | i
CC(C)(C)c1ccc(C(=O)NCC(=O)OCC(=O)Nc2cc(F)ccc2F)cc1 | i | i | i | i | nt | nt
COc1cccc(CN2CCN(C(=O)c3ccco3)CC2)c1OC | i | i | 57 | i | i | i
CN1CCN(CC(=O)Nc2c3c(nc4c2CCC4)CCCC3)CC1 | i | i | 74 | i | i | i
c1cn(-c2ccc(Nc3nc4ncnc(Nc5ccc(N6CCOCC6)cc5)c4[nH]3)cc2)cn1 | i | i | i | i | nt | nt
N#CC(C#N)=CNc1ccccc1 | i | i | i | i | nt | nt
CC1NC(=O)NC1CCCCCC(=O)OCN1C(=O)c2ccccc2C1=O (stereo not drawn) | i | i | 119 | i | 117 | 99
COc1ccc2c(c1)C(C)CC(C)(C)N2C(=O)CSc1ncccn1 (stereo not drawn) | i | i | i | i | nt | nt
COc1ccc(-c2[nH]ncc2CNC(C)CCn2cccn2)cc1F (stereo not drawn) | i | i | i | i | nt | nt
N#Cc1ccccc1Nc1cc(NC(=O)Cc2ccc(F)cc2)ncc1C(F)(F)F | i | i | i | i | nt | nt
NCc1nc2ccc(Cc3ccc4nc(CN)[nH]c4c3)cc2[nH]1 | i | i | 105 | i | 84 | 100
Clc1ccc(OCCN2CCCC2)c2ccccc12 | i | i | 53 | i | i | i
COc1ccc(S(=O)(=O)n2nc(-c3ccc(Br)cc3)cc2N)cc1OC | i | i | i | i | nt | nt
COc1cccc2cc(-c3ccccc3)c(=O)oc12 | i | i | i | i | nt | nt
COc1cc(CN2CCC(C)CC2)c([N+](=O)[O-])cc1OC | i | i | i | i | nt | nt
CCOC(=O)c1[nH]c(C)c(C(=O)Nc2ccc(F)cc2)c1C | i | i | i | i | nt | nt
Cc1nc(NCCCN(C)C)c2c3c(sc2n1)CCCC3 | i | i | 51 | i | i | i
CN(C)CCCNc1ncnc2sc3c(c12)CCCC3 | i | i | i | i | nt | nt
Cc1cc(C)cc(C(=O)NC(CC(C)C)c2nnc3n2CCN(Cc2cccnc2)CC3)c1 (stereo not drawn) | i | i | i | i | nt | nt
SMILES | GPR151 activ | FBW7 act | MITF inh | TEAD-YAP inh | MITF inh conf | AS interf ctr | others
COc1ccccc1CN1CCN(Cc2ccccc2[N+](=O)[O-])CC1 | i | i | 79 | i | i | i
COc1ccc(S(=O)(=O)N2CCN(Cc3cccc(Br)c3)CC2)cc1 | i | i | 51.8 | i | i | i
CCOc1ccccc1/C=N/Nc1ncnc2nc[nH]c12 | i | i | i | i | nt | nt
CCOC(=O)c1cc(N2C(=O)C3C4C=CC(C4)C3C2=O)ccc1Cl (stereo not drawn) | i | i | 59 | i | 55 | i | AlphaScreen DR=i
CCS(=O)(=O)N1CCCC(c2nc3c(nnn3Cc3ccccc3)c(=O)[nH]2)C1 (stereo not drawn) | i | i | i | i | nt | nt
Nc1nc(Nc2ccccc2)nc2nc[nH]c12 | i | i | 60.4 | i | i | i
CC(NC(=O)c1cc([N+](=O)[O-])c(Cl)c([N+](=O)[O-])c1)c1ccccc1 (stereo not drawn) | i | i | i | i | nt | nt
COc1ccc(-c2nc(=Nc3ccccc3)sn2-c2ccccc2)cc1 | i | i | i | i | nt | nt
CCCN(CCO)Cc1ccccc1C(F)(F)F | i | i | 51 | i | i | i
COc1ccc(Cc2nnc(N/N=C/c3c(CO)cnc(C)c3O)[nH]c2=O)cc1OC | i | i | 111 | i | 107 | 100

From PubChem BioAssay
